# Source: PubChem BioAssay
# Hits are enriched below; roughly 19% of the tested compounds scored in any of these assays.
# DT40 TDP1 CPT – growth inhibition of DT40 Tdp1-/-;hTDP1 cells with camptothecin (screen for TDP1 inhibitors) | chicken DT40 Tdp1-/-;hTDP1 cells + 20 nM CPT, ATP luminescence, 48 h | Potency, µM (series often up to 46.2 µM), without a hit: at the top dose activity change, negative = growth inhibition, usual class: inhibitors | 420,000 compounds, 12% hits | AID 686979; further: potency means the concentration at half of the fitted maximal effect; on the % scale 0 is the no-effect control and ±100 the full control effect; nearly all actives have a fitted effect of over 55% in size
#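 Chicken DT40 Tdp1-/- cells complemented with human TDP1, 400 cells/well, exposed to compounds plus 20 nM camptothecin for at least 48 h at 37 C; viability read as ATP content by CellTiter-Glo luminescence.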
# IL-1B inflam inh – inflammasome signaling inhibition, IL-1 beta readout. activity change, % at 57.5 µM. THP-1 LPS/ATP IL-1B secretion, AlphaLISA, 16 h; active compounds read low. 360,000 compounds, 4.7% hits. AID 743279; in the data active means activity change below about -50%; inconclusive means mostly about -30% to -49%; further: on the % scale 0 is the no-effect control and ±100 the full control effect
#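 Secreted IL-1B measured by AlphaLISA bead assay after 16 h compound exposure of THP-1 cells; compounds (final up to 57.5 uM) added 1 h before LPS (250 ng/mL) and ATP (1.25 mM) stimulation; lower signal means less secretion.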
# DT40 TDP1 no CPT – qHTS for Inhibitors of human tyrosyl-DNA phosphodiesterase 1 (TDP1): qHTS in cells in absence of CPT | DT40 Tdp1-/- hTDP1 cells, no CPT, ATP luminescence, 48 h | Potency, µM (series often up to 46.2 µM), for inactives: at the highest dose activity change, negative = growth inhibition, usual class: inhibitors | 420,000 compounds, 15% hits | AID 686978, 2013; further: potency means the concentration at half of the fitted maximal effect; on the % scale 0 is the no-effect control and ±100 the full control effect; nearly all actives have a fitted effect of over 55% in size
#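 Seeded 400 DT40-hTDP1 cells/well (vehicle DMSO, no 20 nM CPT); pinned compounds; ≥48 hr at 37 °C; CellTiter-Glo luminescence as viability measure.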
# HepG2 viability – kills HepG2 cells in TGF-b inhibitor counter-screen. AID 588856. Potency, µM (titrated, usually from 46.1 µM), inactives show at the highest dose activity change, negative = cytotoxicity, usual class: cytotoxic. 410,000 compounds, 0.76% hits. HepG2 CAGA-GFP viability, ATP luminescence, 18 h; further: potency means the concentration at half of the fitted maximal effect
#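 CellTiter-Glo luminescence gave cytotoxicity after 18 hours at 37 degrees C. The cells were HepG2 CAGA-GFP in 1% FBS DMEM, stimulated with 500 pg/mL TGF-beta after compound addition. %Activity was normalised to no-cell wells (complete cell-killing) and DMSO (no toxicity), and curves were fitted and classified.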
# S-ASM inh – human S-ASM enzyme inhibition; P17405; placental ASM, HMU-PC fluorogenic substrate, 60 min; Potency, µM (highest dose often 57.5 µM), inactives show at the top dose activity change, negative = inhibition, hits mostly inhibitors; 340,000 compounds, 0.006% hits; AID 504937; further: potency means the concentration at half of the fitted maximal effect
# Target sequence (P17405 47-631 limits assumed): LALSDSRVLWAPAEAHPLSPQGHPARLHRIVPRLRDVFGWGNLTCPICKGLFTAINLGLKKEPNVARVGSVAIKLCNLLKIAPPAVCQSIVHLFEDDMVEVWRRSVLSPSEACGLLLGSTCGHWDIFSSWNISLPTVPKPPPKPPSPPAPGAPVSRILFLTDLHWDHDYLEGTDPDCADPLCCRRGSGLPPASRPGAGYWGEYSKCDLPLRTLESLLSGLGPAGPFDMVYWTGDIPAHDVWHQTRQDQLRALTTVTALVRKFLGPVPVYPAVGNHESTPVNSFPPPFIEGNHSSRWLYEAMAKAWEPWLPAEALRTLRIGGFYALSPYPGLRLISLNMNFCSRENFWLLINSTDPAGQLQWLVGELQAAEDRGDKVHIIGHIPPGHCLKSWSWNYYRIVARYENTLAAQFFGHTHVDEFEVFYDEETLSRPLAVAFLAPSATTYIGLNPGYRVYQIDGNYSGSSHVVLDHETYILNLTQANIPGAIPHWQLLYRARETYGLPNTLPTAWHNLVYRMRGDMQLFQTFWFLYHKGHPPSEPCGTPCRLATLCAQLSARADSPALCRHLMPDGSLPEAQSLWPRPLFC
#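 Fluorogenic HMU-PC substrate (9 uM final) is turned over by placental ASM in 60 min at 37 C after a 10 min compound preincubation. Reaction ended by alkaline stop (pH 10), with fluorescence read at 386/447 nm.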
# TGFb inhibitor – blocks TGF-b signaling; HepG2 CAGA-GFP TGF-b/SMAD3 reporter, GFP fluorescence, 18 h; TGF-beta stimulated, 500 pg/mL final; Potency, µM (series often up to 46.1 µM), for the others: top-dose activity, negative = inhibition, most hits filed as inhibitors; 410,000 compounds, 1.2% hits; further: potency means the concentration at half of the fitted maximal effect; on the % scale 0 is the no-effect control and ±100 the full control effect; nearly all actives have a fitted effect of over 65% in size
#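 GFP signal (ex488/em500-530) from TGF-beta-stimulated HEPG2 CAGA-GFP cells, 500 pg/mL final, 18 h at 37 degrees C in DMEM plus 1% FBS, normalized to unstimulated and DMSO-stimulated controls.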
# * = called active by the depositor; ? = inconclusive; · = no result shown; [ ] = another dose, or the depositor's remark. Unless noted, the call rests on the fitted dose curve; in most records, active means well fitted curve in the direction sought with a large enough effect; inconclusive means small, poorly fitted or top-dose-only effect, or another doubt; inactive means no such curve, though single readings can be large; an effect the other way counts as inactive or inconclusive.
SMILES,DT40 TDP1 CPT,IL-1B inflam inh,DT40 TDP1 no CPT,HepG2 viability,S-ASM inh,TGFb inhibitor
Cc1ccc(C(=O)Nc2nnc(NC(=S)Nc3ccccc3)s2)cc1,?,-20,21µM*,-35%,-13%,-16%
COc1ccc(OC)c2c(C)cc(N3CCCCCC3)nc12,?,-11,9.2µM*,-30%,113%,?
CCOC(=O)C1CCCCN1C(=O)c1cnn(-c2nccc(-c3cc(C)sc3C)n2)c1C1CC1 (stereo not given),-9%[9.04 µM],·,?,·,·,·
COC1OC(c2ccccc2)=C(c2cnc(N)nc2)c2ccc(F)cc21 (stereo not given),-10%,-7,-7%,·,·,·
CCc1ccc(NC(=O)CC2C(=O)N(c3ccc(Cl)cc3)C(=O)N2Cc2cccs2)cc1 (stereo not given),4.6µM*,·,4.1µM*,-37%,·,?
COc1ccc(NC(=O)N2CCC3(CC2)CCN(C(=O)c2cccn2C)CC3)cc1,-19%,·,?,·,·,·
O=C(CCN1C(=O)c2ccccc2S1(=O)=O)Nc1ccc(F)c([N+](=O)[O-])c1,1%,-15,-28%,-15%,1%,-5%
Cc1ccnn1CCC(=O)N1CCCC(Nc2ccc(C(C)C)cc2)C1 (stereo not given),21µM*,33,16µM*,-12%,·,-21%
O=C(c1ccco1)N1CCN(c2ncnc3c2[nH]c2ccc(Br)cc23)CC1,?,?,23µM*,-42%,-16%,?
CCOc1ccc(NC(=O)CSc2nnc(C3CC3)n2C)cc1S(=O)(=O)N1CCCCC1,-15%,14,-3%,-27%,1%,-19%
CN1CCN(C2=C(Cl)C(=O)N(c3ccc(Cl)c(Cl)c3)C2=O)CC1,29µM*,?,?,-61%,-2%,?
CC(C)(O)CN(C(=O)c1ccccc1)C1CCCCC1,-3%,15,-1%,6%,3%,-1%
CCOc1ccc2oc(=O)cc(CN3CCN(c4ccc(Cl)cc4)CC3)c2c1,23µM*,·,26µM*,-6%,·,?
CN(CCc1ccccc1)C(CCc1ccccc1)C(=O)Nc1ccc2c(c1)OCCO2 (stereo not given),?,11,?,-26%,·,?
O=C(COc1ccccc1)Nc1ccc(S(=O)(=O)Nc2ccccn2)cc1,?,-6,-12%,-1%,-2%,13%
CCN(CC)CCN(C(=O)c1ccc2c(c1)OCCO2)c1nc2cc3c(cc2s1)OCO3,-25%,-28,-15%,-22%,1%,8%
COc1ccc(C(=O)NCC(c2cccs2)N2CCOCC2)cc1OC (stereo not given),6%,18,19%,6%,3%,0%
COc1ccc(/C=N/n2c(N)nc3ccccc32)cc1OC,-15%,-60*,-23%,-4%,-1%,-3%
COc1cccc(CNC(=O)Cn2cc3c(n2)-c2c(oc(C(=O)N4CCOCC4)c2C)CC3)c1,18µM*,·,21µM*,-13%,·,-18%
C[C@@H]1CCCCO[C@H](CN(C)C(=O)Cc2ccccc2)[C@@H](C)CN([C@H](C)CO)C(=O)c2cc(NC(=O)Nc3ccccc3)ccc2O1,-3%,30,29µM*,-26%,·,5%
COc1cccc(NC(=O)CN(C)C(=O)c2ccc(OCc3ccccc3)c(OC)c2)c1,3%,-9,-4%,-5%,-1%,-14%
O=C(c1cccc(S(=O)(=O)NCc2ccccc2)c1)N1CCN(c2ccccc2Cl)CC1,15µM*,-18,?,-10%,-9%,?
Cc1nnc(NC(=O)c2cccc(S(=O)(=O)N(C)c3cccc(Cl)c3)c2)s1,3%,6,-3%,1%,-7%,3%
CCCc1nn2c(=O)cc(COC(=O)c3ccccc3NC(=O)COc3ccccc3)nc2s1,?,·,-20%,-10%,·,-5%
CCCCOc1ccc(S(=O)(=O)Nc2cccc(-c3ccc(N4CCOCC4)nn3)c2)cc1,21µM*,·,?,-4%,·,?
SMILES,DT40 TDP1 CPT,IL-1B inflam inh,DT40 TDP1 no CPT,HepG2 viability,S-ASM inh,TGFb inhibitor
C=CC[C@H](CC(=O)NCCO)C(=O)N[C@@H](COC(=O)[C@@H](CC=C)Cc1ccc(F)cc1)Cc1ccccc1,21µM*,-7,?,-16%,3%,0%
COc1ccc(CCn2c(=O)[nH]c3cc(C(=O)NCCN4CCOCC4)ccc3c2=O)cc1OC,-18%,8,-28%,4%,24%,-8%
Cc1ccc(-n2nc(CN3CCOCC3)c(-c3ccccc3)c2N)cc1Cl,29µM*,-2,21µM*,10%,3%,-13%
Cc1c(/C=C/C(=O)c2ccc(O)cc2)cnn1C,-16%,9,?,8%,-2%,-3%
Cc1ccc(NC(=O)Nc2nc3ccc(S(C)(=O)=O)cc3s2)cc1,3%,2,-5%,-17%,-3%,?
CCOc1ccccc1Nc1ccc2cc(S(=O)(=O)N3CCCCC3)ccc2n1,?,·,18µM*,-4%,·,-15%
CCOC(=O)N1CCN(C(=O)/C=C/c2ccc(OC)cc2)CC1,-5%,-3,3%,1%,1%,11%
CCOC(=O)c1c(C)c(C)n(Cc2cccc(OC)c2OC)c1C,?,-11,23µM*,0%,0%,?
Cc1ccc(-c2nn3c(=O)cc(CN4CCN(C(=O)/C=C/c5ccccc5)CC4)nc3s2)cc1,-12%,·,-15%,1%,·,-1%
CNc1oc(-c2ccccc2Cl)nc1P(=O)(c1ccccc1)c1ccccc1,?,-79*,15µM*,2%,-1%,?
CC1(C(=O)N2Cc3ccccc3C2)CCN1C(=O)C1(c2ccc(Cl)cc2)CC1 (stereo not given),16µM*,-17,?,-14%,·,-23%
O=C(Nc1ncccn1)c1cc([N+](=O)[O-])cc([N+](=O)[O-])c1,-3%,0,-17%,-11%,1%,-8%
